From PubChem BioAssay
Most compounds without a hit are left out; they make up all but 0.87% or so of the library.
TDP1 inh: blocks human tyrosyl-DNA phosphodiesterase 1; Q9NUW8; Potency, µM (doses to about 130 µM), for the others: at the top dose activity change, negative = inhibition, usual class: inhibitors; 350,000 compounds, 0.28% hits; recombinant TDP1, AlphaScreen DNA substrate cleavage; also: nearly all actives have a fitted effect of over 40% in size
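E. coli-derived human Tdp1, 1 nM final. Cpd preinc 15 min RT; substrate 15 nM final, 5 min RT; AS bead mix 10 ug/ml final, 10 min RT. Signal loss = tyrosine-FITC cleavage. No-enzyme wells = max signal.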
KAT2A inh: GCN5L2 (KAT2A) acetyltransferase inhibition; Potency, µM (highest dose often 58.9 µM), for the others: at the top dose activity change, negative = inhibition, actives largely listed as inhibitors; 390,000 compounds, 0.21% hits; GCN5L2 HAT assay, ThioGlo1 CoA-SH fluorescence; Q92830
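Enzyme at 20nM final was mixed with library compounds for 15 min at room temperature. Peptide H3(1-25) at 75uM, acetyl-CoA at 70uM and ThioGlo1 at 50uM were then added. Plates were read immediately and after 20 min (Ex340nm/Em540nm).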
RGS4 inh: human RGS4 inhibition; 390,000 compounds, 0.039% hits; Transcreener GDP fluorescence polarization, RGS4-accelerated GTP hydrolysis; P49798; Potency, µM (doses to about 114 µM), for the others: at the highest dose activity change, negative = inhibition, usual class: inhibitors; also: nearly all actives have a fitted effect of over 75% in size
Target sequence (P49798 whole entry, looked up): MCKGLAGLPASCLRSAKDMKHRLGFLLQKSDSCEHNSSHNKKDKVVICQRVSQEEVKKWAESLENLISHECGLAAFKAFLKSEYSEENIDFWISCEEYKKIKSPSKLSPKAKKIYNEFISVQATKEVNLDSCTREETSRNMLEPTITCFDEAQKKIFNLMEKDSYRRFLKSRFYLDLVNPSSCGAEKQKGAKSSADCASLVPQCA
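MLSMR compounds (23 nl, pin-transferred) preincubated 10 min at room temperature with a 500nM (2x) first reagent, then RGS4 at 900nM (2x) plus Transcreener GDP mix added; fluorescence polarization (620/688 nm) read before and after 90 min at 30 °C.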
BLM inh: inhibitors of human Bloom syndrome helicase BLM | Potency, µM (highest dose often 56.1 µM), for the others: at the highest dose activity change, negative = inhibition, usual class: inhibitors | recombinant BLM DNA unwinding, fluorescence dequenching | P54132 | 350,000 compounds, 0.2% hits;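 also: plate controls were vehicle for no effect and no enzyme for full effect; nearly all actives have a fitted effect of over 35% in size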
RECQ1 helicase: RECQ1 (human) helicase inhibition. RECQ1 DNA unwinding, red fluorescence kinetic read. P46063. 240,000 compounds, 0.54% hits. Potency, µM (highest dose often 57.3 µM), for the others: at the highest dose activity, negative = inhibition, actives largely listed as inhibitors;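 also: plate controls were vehicle for no effect and no enzyme for full effect; nearly all actives have a fitted effect of over 30% in size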
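50 nM RECQ1T1 preincubated 15 min with compound in Tris pH 8.0 buffer with MgCl2, DTT, Tween-20 and 2.5 ug/ml poly(dI-dC); started with 200 nM TAMRA/BHQ-2 forked duplex and 2 mM ATP. Unwinding read as fluorescence (525/598 nm), two reads 2 h apart.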
APE1 inh: APE1 (human) endonuclease inhibition; P27695; recombinant APE1, TAMRA/BHQ-2 abasic DNA cleavage fluorescence; Potency, µM (top dose mostly 65.8 µM), inactives show at the highest dose activity change, negative = inhibition, hits mostly inhibitors; 350,000 compounds, 0.35% hits;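 also: plate controls were vehicle for no effect and reference inhibitor for full effect; nearly all actives have a fitted effect of over 55% in size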
Target sequence (P27695 whole entry, looked up): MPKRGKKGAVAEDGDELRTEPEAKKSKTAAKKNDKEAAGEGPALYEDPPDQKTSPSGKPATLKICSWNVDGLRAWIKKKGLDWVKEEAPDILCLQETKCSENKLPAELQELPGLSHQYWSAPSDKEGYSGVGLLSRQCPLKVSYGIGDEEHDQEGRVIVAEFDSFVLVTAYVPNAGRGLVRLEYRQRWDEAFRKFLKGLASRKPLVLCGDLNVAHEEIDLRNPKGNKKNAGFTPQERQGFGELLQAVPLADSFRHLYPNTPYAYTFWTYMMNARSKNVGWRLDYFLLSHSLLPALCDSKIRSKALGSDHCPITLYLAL
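Activity was derived from the fluorescence gain between first and third kinetic reads (60 s intervals, ex 525/em 598 nm) after 50 nM THF-abasic TAMRA/BHQ-2 duplex was added to 0.75 nM APE1 preincubated 15 min with compound.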
Numbers without * were called inactive; i = inactive; ? = inconclusive; nt = no result shown; ! = repeats disagree; [ ] = dose if it differs, or a comment. Calls follow the shape of the dose curve; as a rule, active = well fitted curve in the direction sought with a large enough effect; inconclusive = small, poorly fitted or top-dose-only effect, or another doubt; inactive = no such curve, though single readings can be large; an effect the other way counts as inactive or inconclusive. Unless noted, % is scaled to controls: 0 for no effect and ±100 for the full control effect; potency is read from the fitted curve at half-maximal effect.

SMILES | TDP1 inh | KAT2A inh | RGS4 inh | BLM inh | RECQ1 helicase | APE1 inh
COc1c2c(cc3c1C(CC(=O)c1c(O)c(OC)c4occc4c1OC)[N+](C)(C)CC3)OCO2 (stereo not drawn) | 7% | nt | nt | -9% | 0% | 0%
O=S(=O)(O)c1cc(O)c2c(N=Nc3ccc(Nc4ccccc4)c4c(S(=O)(=O)O)cccc34)cc(S(=O)(=O)O)cc2c1 | 9% | 13µM* | nt | 79% | nt | nt
COCCN(C(=O)COC(=O)/C=C/c1ccco1)c1c(N)n(Cc2ccccc2)c(=O)[nH]c1=O | 25µM* | -5% | -12% | -9% | nt | ?
O=C(O)c1ccc2[nH]c3c(c2c1)CSCC3 | 20µM* | -6% | -18% | -2% | 2% | 7%
C=CCn1c(SCC(N)=O)nnc1-c1ccccc1O | -6% | 1% | -48% | -5% | -3% | 11%
COc1cc(/C=N/NC(=O)COc2c(C)cc([N+](=O)[O-])cc2C)ccc1OC(=O)c1ccccc1 | 3% | -6% | -10% | -5% | 28µM* | 8%
COc1ccccc1C(=O)Nc1ncc2c(n1)CC(c1ccco1)CC2=O (stereo not drawn) | nt | -13% | 5% | -20% | ? | 18µM*
O=C(OCCN1CCOCC1)c1cccnc1 | -6% | 1.1µM*! | 38% | -2% | -6% | 4%
N#Cc1ccccc1S(=O)(=O)N1CCN(C(=O)c2cc3c(s2)CCC3)CC1 | 5µM* | -14% | -14% | nt | nt | 5.3µM*
O=C(Cn1c(=O)n(Cc2ccc(C(=O)NCc3ccc4c(c3)OCO4)cc2)c(=O)c2ccccc21)Nc1ccc(F)cc1F | 25µM* | -9% | ? | -15% | nt | nt
Cc1ccccc1OCC(=O)Nc1ccc(S(=O)(=O)N(Cc2ccccc2)c2ccccc2)cc1 | -3% | -14% | 18% | -5% | nt | nt
O=[N+]([O-])c1cc(/C=N/n2c(-c3ccncc3)n[nH]c2=S)ccc1Cl | 9% | -13% | ? | -28% | 4.5µM* | -15%
Cc1c(C(=O)OCCOC(C)C)[nH]c2c1C(=O)CC(c1ccco1)C2 (stereo not drawn) | -5% | -8% | -28% | -12% | -2% | ?
CCNc1nc(NCC)n2c(SCC(=O)Nc3ccc(OC(F)F)cc3)nnc2n1 | nt | -1% | 16% | nt | nt | 11µM*
COc1ccc(NC(=S)Nc2ccc3nsnc3c2)cc1 | 0% | -14% | ? | 4µM* | 14% | -1%
O=C1c2ccccc2C(=O)N1c1cccc2cnccc12 | 1% | nt | nt | nt | nt | nt
COC(=O)c1ccc2c(c1)C(C)(C)C(/C=C/c1ccc(OC)c(OC)c1OC)=[N+]2C | 6% | -6% | ? | -18% | ? | -6%
CCCCC(=O)Nc1ccc(C(=O)NNC(=O)c2ccc(C)c(Br)c2)cc1 | nt | -24% | -31% | -13% | -9% | 25µM*
CCc1cc(CNC(=O)c2ccc(OC3CCN(CCc4ccccc4)CC3)cc2)on1 | 14µM* | -2% | 3% | -6% | nt | 12µM*
COc1cc2c(cc1OC)C1CCC3=C([C@H](C)OC3=O)N1CC2 (stereo partly drawn) | 7% | nt | nt | -1% | 19% | -2%
CCCCC/C=C\C/C=C\C/C=C\CCCCC(N)=O | 7% | nt | nt | 2% | -11% | 3%
CCCCOc1ccc(C(=O)NCCS(=O)(=O)N2CCN(c3ccccc3OC)CC2)cc1 | 7% | -20% | 5% | -11% | nt | nt
COCCN(CC(=O)Nc1cccc(C)c1C)C(=O)c1cc2c(s1)CCC2 | 22µM* | -7% | 9% | nt | nt | 15µM*
O=C1C=C(c2ccc3c(c2)OCO3)C[C@@H](c2ccc3c(c2)OCO3)C1 | 0% | 0% | 19% | nt | nt | -7%
COC(=O)Cc1c(C)c2cc3c(c(C)c2oc1=O)OCN(CCc1ccc(OC)cc1)C3 | 5% | 32µM* | -12% | -8% | nt | nt
Cc1cc(=O)n2[nH]c(-c3ccc(F)cc3)cc2n1 | -2% | -13% | 15% | 3% | i | -10%
Cc1ccc(C(=O)Nc2ccc3c(c2)N(C)C(=O)c2ccccc2S3)cc1F | 4% | -4% | -2% | -10% | nt | nt
Cn1ncc([N+](=O)[O-])c1C(=O)Nc1ccccc1C(=O)O | nt | -5% | 19% | 1% | nt | 3%
CCOc1ccc(/C=c2\sc3nc(-c4ccco4)nn3c2=O)cc1OCC | -1% | -2% | 12% | 1% | i | 16%
S=C1NC=NC2N=CNC12 (stereo not drawn) | 14µM* | ? | nt | -9% | 2% | 6%
